{"source": "PubChem BioAssay AID485364", "about": "(National Center for Advancing Translational Sciences (NCATS), 2010)", "note": "Out of some 360,000 compounds screened, about 11,000 (3.1%) were called active. About 4% were inconclusive and are not listed. This is one part of a sample in which actives are shown more often than they occur. Unmarked numbers belong to inactive results. Calls follow the shape of the dose curve; as a rule, active = well fitted inhibition curve with a large enough effect; inconclusive = small, poorly fitted or top-dose-only effect; inactive = no such curve, though single readings can be large or run the other way. % is scaled to controls: 0 for no effect and ±100 for the full control effect; potency is read from the fitted curve at half-maximal effect.", "data": [{"molecular_target": "Schistosoma mansoni thioredoxin glutathione reductase (TGR) (UniProt Q962Y6)", "test": "qHTS Assay for the Inhibitors of Schistosoma Mansoni Peroxiredoxins; also: nearly all actives have a fitted effect of over 60% in size", "conditions": "purified TGR, DTNB reduction, TNB absorbance 405 nm; series mostly up to 114 µM; activity change, negative = inhibition: at the top concentration", "summary_of_the_method": "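TGR 20 nM + NADPH 100 uM (dispensed conc.), cpd preinc 15 min RT; start with NADPH (500 uM addition) then DTNB (15 mM addition). Kinetic TNB absorbance, 405 nm filter. Four-parameter Hill fit across titration.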", "units": {"activity change, negative = inhibition": "%"}, "values": [{"smiles": "COc1ccc(C(c2nnnn2Cc2cccs2)N2CCN(c3ccccc3)CC2)cc1OC", "note": "(stereo not drawn)", "Potency": "44.7 µM (active)"}, {"smiles": "CC1=C(c2ccc(F)cc2)S(=O)(=O)N=C1N1CCC(C(=O)NCCc2ccccc2C)CC1", "activity change, negative = inhibition": -1.75}, {"smiles": "COc1ccc(S(=O)(=O)NCC(c2ccc(N(C)C)cc2)N2CCc3ccccc32)cc1OC", "note": "(stereo not drawn)", "activity change, negative = inhibition": -6.35}, {"smiles": "Cc1ccc(C)c(-n2c(SCC(=O)O)nc3sc4c(c3c2=O)CCCC4)c1", "activity change, negative = inhibition": -7.97}, {"smiles": "S=C(Nc1cccnc1)Nc1ccccn1", "activity change, negative = inhibition": -24.5}, {"smiles": "COc1cc(Cl)c(C)cc1NC(=O)CSc1nnc(-c2ccco2)n1CC(C)C", "Potency": "25.1 µM (active)"}, {"smiles": "COc1ccc(CCNC(=O)CCc2c(C)nc3c(c(C)nn3-c3ccc(C)c(C)c3)c2C)c(OC)c1OC", "activity change, negative = inhibition": -6.2}, {"smiles": "COc1ccccc1N1CCN(C(CNC(=O)Oc2ccccc2)c2cccnc2)CC1", "note": "(stereo not drawn)", "activity change, negative = inhibition": 0.19}, {"smiles": "CCN(CCCNC(=O)c1ccc(Sc2ccc(C)cc2)c(NC(C)=O)c1)c1cccc(C)c1", "activity change, negative = inhibition": 1.43}, {"smiles": "Cc1ccc(CNC(=O)Cn2c(=O)ccc3cc(S(=O)(=O)N4CCCC4)ccc32)cc1", "activity change, negative = inhibition": -0.446}, {"smiles": "O=C(c1ccco1)n1nc(-c2ccc(Cl)cc2)nc1NCc1ccccc1", "activity change, negative = inhibition": -1.85}, {"smiles": "Nn1c(SCC(=O)Nc2nccs2)nnc1-c1ccco1", "activity change, negative = inhibition": -2.49}, {"smiles": "CCCCC1=CC2=CC(=O)C(C)(OC(=O)CC)C(=O)C2=CN1CCCOC(C)C", "note": "(stereo not drawn)", "activity change, negative = inhibition": -25.2}, {"smiles": "CCOc1ccccc1CNCc1c(C(=O)O)c(C)n(Cc2ccc(C)cc2)c1C", "activity change, negative = inhibition": -3.22}, {"smiles": "Cc1ccc(CN2CCc3nc(N4CCN(C)CC4)ncc3C2)cc1", "activity change, negative = inhibition": -3.55}, {"smiles": "Cc1ccc(-c2ccc(CCC(=O)O)n2-c2ccc(C(N)=O)cc2)cc1", "Potency": "12.6 µM (active)"}, {"smiles": "COc1ccc(NC2=CC(=S)NC(C)(C)C2)cc1", "Potency": "35.5 µM (active)"}, {"smiles": "CC(C)c1ccc(NS(=O)(=O)c2ccc3[nH]cc(C(=O)NC4CCCC4)c(=O)c3c2)cc1", "activity change, negative = inhibition": 7.55}, {"smiles": "COc1cc2nc(SCc3ccc(F)cc3)n3nc(CCn4c(C)nc5ccccc54)nc3c2cc1OC", "activity change, negative = inhibition": 4.89}, {"smiles": "COc1ccc(NC(=O)Cn2c(=O)n(Cc3ccc(C(=O)NCc4ccccc4Cl)cc3)c(=O)c3ccccc32)cc1", "activity change, negative = inhibition": 1.76}, {"smiles": "CCOC(=O)c1c(C)[nH]c(CCC(=O)NCCCN2CCN(c3cccc(Cl)c3)CC2)c1C", "activity change, negative = inhibition": -6.57}, {"smiles": "COc1cccc(CNCCSc2nnnn2C)c1OCc1ccccc1Cl", "activity change, negative = inhibition": -1.07}, {"smiles": "COc1ccc(-n2c(C)nc3c(cnn3-c3ccc(F)cc3)c2=O)cc1", "activity change, negative = inhibition": 7.03}, {"smiles": "COc1cccc(N2C(=O)NC(=O)/C(=C\\c3ccc([N+](=O)[O-])s3)C2=O)c1", "Potency": "8.91 µM (active)"}, {"smiles": "Cc1ccc(C(=O)Cn2cc([N+](=O)[O-])nc2C)cc1", "activity change, negative = inhibition": -5.61}, {"smiles": "COc1ccc(NC(=O)N2CCCn3nc(C)cc32)cc1OC", "activity change, negative = inhibition": -2.23}, {"smiles": "CCOc1cnc(-c2c(-c3ccccc3Cl)noc2C)o1", "activity change, negative = inhibition": -5.55}, {"smiles": "CCc1ccc(CNC(=O)c2cc3c(=O)n(CC)c4ccccc4c3s2)cc1", "activity change, negative = inhibition": 8.1}, {"smiles": "CCOc1ccc(C(C)=O)cc1COC(=O)CN1C(=O)NC2(CCCC2)C1=O", "Potency": "10 µM (active)"}, {"smiles": "O=S(=O)(c1ccc(C2CCCCC2)cc1)N1CCN(c2ccc(Cl)c(Cl)c2)CC1", "activity change, negative = inhibition": 0.0481}, {"smiles": "C/C=C(/C)C(=O)Nc1cccc(C2=NOC3(C2)C[C@@H](C(N)=O)N(C(=O)C2(C)CC2)C3)c1", "note": "(stereo partly drawn)", "activity change, negative = inhibition": -18.8}, {"smiles": "COCC(C)n1c(C)cc(C(=O)COc2ccc(C)nc2[N+](=O)[O-])c1C", "note": "(stereo not drawn)", "activity change, negative = inhibition": 59.1}, {"smiles": "CC[N+](C)(CC)CCC[n+]1c(-c2ccccc2)c2cc(N)ccc2c2ccc(N)cc21", "Potency": "39.8 µM (active)"}, {"smiles": "CCOC(=O)c1cc2c(=O)[nH]c(C(Cl)(Cl)Cl)nc2o1", "Potency": "17.8 µM (active)"}, {"smiles": "Cn1cnc([N+](=O)[O-])c1Nc1ccccc1O", "activity change, negative = inhibition": -2.08}, {"smiles": "Cc1cc(C)cc(NC(=O)CSc2nc(=O)n(CCN3CCOCC3)c3c2CCC3)c1", "activity change, negative = inhibition": 8.04}, {"smiles": "COC/C=C/C1=CC2=CC(=O)C(C)(OC(=O)CCC(=O)OC)C(=O)C2=CO1", "note": "(stereo not drawn)", "Potency": "3.98 µM (active)"}, {"smiles": "COC(=O)c1cc(NC(=O)CN2CCC(C(N)=O)(N3CCCCC3)CC2)cc(C(=O)OC)c1", "activity change, negative = inhibition": 3.3}, {"smiles": "COc1ccc(OC)c(-n2nnc(-c3nc(-c4cc(OC)c(OC)c(OC)c4)no3)c2C)c1", "activity change, negative = inhibition": 6.37}, {"smiles": "CCOc1ccc(C2C3=C(CCCC3=O)N(CC(=O)O)C3=C2C(=O)CCC3)cc1", "Potency": "44.7 µM (active)"}, {"smiles": "COc1ccccc1-c1cc(C(F)(F)F)nc(S(=O)(=O)CCCC(=O)Nc2cc(C)ccc2O)n1", "activity change, negative = inhibition": -34.7}, {"smiles": "CN(C)/C=C1\\C=C(c2ccccc2)OC1=O", "Potency": "22.4 µM (active)"}, {"smiles": "COc1ccc(NS(=O)(=O)c2ccc3oc(SCC(N)=O)nc3c2)cc1", "activity change, negative = inhibition": -0.717}, {"smiles": "COc1cccc(/C=C2\\SC(=N)N(c3ccc(F)cc3)C2=O)c1", "activity change, negative = inhibition": 3.46}, {"smiles": "CCOc1ccc(C(=O)CCN2CCOCC2)cc1", "Potency": "2.82 µM (active)"}, {"smiles": "Cc1ccc(COC(=O)CN2C(=O)NC3(CCCC3)C2=O)cc1", "activity change, negative = inhibition": -26.1}, {"smiles": "COc1cccc(C(c2c(O)cc(C)n(Cc3ccco3)c2=O)N2CCN(c3ccccc3)CC2)c1", "note": "(stereo not drawn)", "Potency": "3.16 µM (active)"}, {"smiles": "CC(=O)c1ccc(NC(=O)COc2ccccc2-c2nc(-c3ccccc3)no2)cc1", "activity change, negative = inhibition": -3.59}, {"smiles": "Cc1[nH][nH]c(=O)c1C(c1ccc(-c2ccc(Cl)cc2)o1)c1c(C)[nH][nH]c1=O", "Potency": "25.1 µM (active)"}, {"smiles": "Cc1ccccc1-c1nc2scc(CCNC(=O)C(=O)Nc3ccc(F)cc3F)n2n1", "activity change, negative = inhibition": 0.0736}, {"smiles": "COc1cc(C(=O)NC(=S)NCc2ccco2)cc(OC)c1OC", "activity change, negative = inhibition": 3.26}, {"smiles": "CCOc1ccc(CNC(=O)Cn2cc3c(n2)-c2c(oc(C(=O)N4CCCC4)c2C)CC3)cc1", "activity change, negative = inhibition": -0.78}, {"smiles": "CSc1ccc(CCNC(=O)c2cnn(-c3ccccc3)c2-n2cccc2)cc1", "activity change, negative = inhibition": 5.93}, {"smiles": "CCOC(=O)c1oc2c(CN3CCN(CCO)CC3)c(O)c(CC)cc2c(=O)c1-c1nc2ccccc2s1", "activity change, negative = inhibition": -26.4}, {"smiles": "COc1ccccc1-c1cc(C(F)(F)F)nc(S(=O)(=O)CCCC(=O)Nc2ccc(F)cc2F)n1", "activity change, negative = inhibition": -34.2}, {"smiles": "CCOC(=O)c1c(NC(C)=O)c2c3c(sc2n1Cc1c(C)cc(C)cc1C)CCCC3", "activity change, negative = inhibition": 1.55}, {"smiles": "CCOc1ccc(C(=O)c2cn(Cc3ccccc3OC)c3ccc(F)cc3c2=O)cc1", "activity change, negative = inhibition": 1.39}, {"smiles": "COc1ccc(C2=NC(c3ccncc3)=Nc3ccc(Br)cc3N2)cc1", "activity change, negative = inhibition": -3.27}, {"smiles": "Cc1c(Cl)cccc1NC(=O)CSc1ccc(-c2cccnc2)nn1", "activity change, negative = inhibition": 5.94}, {"smiles": "Cc1nn(Cc2ccc(F)cc2)c(C)c1NC(=O)c1cc(CC(C)C)on1", "activity change, negative = inhibition": 0.928}, {"smiles": "Cc1nnc(NCc2ccccc2)c2c1nnn2Cc1ccc(F)cc1", "activity change, negative = inhibition": 5.94}, {"smiles": "CCCSc1nc2sc3c(c2c(=O)n1-c1cccc(Br)c1)CC(C)(C)OC3", "activity change, negative = inhibition": 7.71}, {"smiles": "CCn1c(SCC(=O)Nc2cc(C)ccc2C)nnc1-c1cnccn1", "activity change, negative = inhibition": 8.8}]}]}
